Assay results from PubChem BioAssay (NCATS).
Where “and” joins values, the source holds several entries; their conditions need not be identical. Identical values can stand only once. Records with an inconclusive call do not appear. Where a call stands in place of a potency, no number is given. Some structures have more than one record in an assay (separate samples or runs), and their calls can disagree. Calls of active or inactive are those of the source. Calls follow the shape of the dose curve; as a rule, active = well fitted curve in the direction sought with a large enough effect; inconclusive = small, poorly fitted or top-dose-only effect, or another doubt; inactive = no such curve, though single readings can be large; an effect the other way counts as inactive or inconclusive.

Experiments:
[1] = target: Calcium and integrin-binding protein 1 (Homo sapiens) (UniProt Q99828); test: Primary qHTS for Identification of Calcium Integrin Binding Protein 1 (CIB1) Competitor (AID 1508620);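 also: GST tagged CIB1 binding a fluorescein labelled alphaIIb integrin peptide tracer; top concentration of the series differs between compounds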
In short: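 CIB1-GST (1 uM final) and compound incubated 15 min at room temperature before adding FITC-alphaIIb peptide tracer (100 nM final). Competition for binding read by fluorescence polarization (ex 480, em 540) after another 15 min at room temperature.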

[2] = Primary qHTS for inhibitors of nuclear receptor binding SET domain protein 2 (NSD2) in an isogenic RCH-ACV NSD2 p.E1099K mutant (9B) (AID 1645876); also: nearly all actives have a fitted effect of over 70% in size; also: potency is read from the fitted curve at half-maximal effect
[3] = Primary qHTS for inhibitors of nuclear receptor binding SET domain protein 2 (NSD2) in an RCH-ACV wild type WT cells (2C) (AID 1645877); also: nearly all actives have a fitted effect of over 70% in size; also: potency is read from the fitted curve at half-maximal effect

Chain of Calcium and integrin-binding protein 1 (Homo sapiens) (Q99828 whole entry, looked up): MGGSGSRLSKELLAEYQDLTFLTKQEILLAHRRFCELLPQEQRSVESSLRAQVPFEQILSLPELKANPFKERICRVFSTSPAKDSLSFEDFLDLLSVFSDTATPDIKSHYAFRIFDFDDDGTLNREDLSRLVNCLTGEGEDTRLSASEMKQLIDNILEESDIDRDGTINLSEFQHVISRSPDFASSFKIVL

Compound	Potency [1]	Potency [2]	Potency [3]
Cc1noc2c1-c1ccccc1C(c1ccc(Cl)cc1)=N[C@H]2CC(N)=O	inactive	inactive and 590 nM (active)	inactive and 525 nM (active)
C=C(CCO)C(=O)OCC1OCC(OC(=O)C(=C)CCO[C@@H]2O[C@H](CO)[C@@H](O)[C@H](O)[C@H]2O)C(O)C1O (some centres undefined)	inactive	inactive	inactive
C=C1CC2C(C)(CCC(=O)O)C(C(C)(C)O)CCC2(C)C2(C(=O)OC)C(=O)C(C)(O)C(=O)C12C (centres undefined)	inactive	inactive	inactive
CC(=O)c1c(C)cccc1O[C@@H]1O[C@H](CO)[C@@H](O)[C@H](O)[C@H]1O	inactive	inactive	inactive
C[C@]1(OC(=O)/C=C\c2ccc(O)cc2)C[C@@H](O)[C@]2(O)C=CO[C@@H](O[C@@H]3O[C@H](CO)[C@@H](O)[C@H](O)[C@H]3O)C12 (some centres undefined)	inactive	inactive	inactive
COC(=O)C1=CO[C@@H](O[C@@H]2O[C@H](CO)[C@@H](O)[C@H](O)[C@H]2O)/C(=C\CO)[C@@H]1CC(=O)OCCc1ccc(O)cc1	inactive	inactive	inactive
COc1cc(/C=C/C(=O)O)ccc1O[C@@H]1O[C@H](CO)[C@@H](O)[C@H](O)[C@H]1O[C@@H]1OC[C@](O)(CO)[C@H]1O	inactive	inactive	inactive
C[C@@H]1O[C@@H](O[C@H]2[C@@H]3C=CO[C@@H](O[C@@H]4O[C@H](CO)[C@@H](O)[C@H](O)[C@H]4O)[C@@H]3[C@@]3(CO)O[C@@H]23)[C@H](O)[C@H](O)[C@H]1OC(=O)/C=C/c1ccc(O)cc1	inactive	inactive	inactive
CC(=O)c1ccc(O[C@@H]2O[C@H](CO[C@@H]3OC[C@@H](O)[C@H](O)[C@H]3O)[C@@H](O)[C@H](O)[C@H]2O)cc1	inactive	inactive	inactive
C[C@@H]1CC[C@]2(C(=O)O)CC[C@]3(C)C(=CCC4[C@@]5(C)C[C@@H](O)[C@@H](O)C(C)(C)C5CC[C@]43C)C2[C@]1(C)O (some centres undefined)	inactive	inactive	inactive
O=C(OCc1ccccc1O[C@@H]1O[C@H](CO)[C@@H](O)[C@H](O)[C@H]1O)C1(O)C=CCCC1O (some centres undefined)	inactive	inactive	inactive
OC[C@@]1(O)CO[C@H](OC[C@H]2O[C@@H](OCCc3ccccc3)[C@H](O)[C@@H](O)[C@@H]2O)[C@@H]1O	inactive	inactive	inactive
CC1(C)C2CC[C@@]34CC(CC[C@H]3[C@]2(C)CC[C@@H]1O[C@@H]1O[C@H](CO)[C@@H](O)[C@H](O)[C@H]1O)[C@](C)(O)C4 (some centres undefined)	inactive	inactive	inactive
CC(C)(O)C(O)C(=O)OCc1ccc(O[C@@H]2O[C@H](CO)[C@@H](O)[C@H](O)[C@H]2O)cc1 (some centres undefined)	inactive	inactive	inactive
COc1cc(/C=C/C(=O)O[C@@H]2C[C@@](O)(C(=O)O)C[C@@H](O)[C@@H]2O)ccc1O	inactive	inactive	inactive
COC(=O)C1=CO[C@@H](O[C@@H]2O[C@H](CO)[C@@H](O)[C@H](O)[C@H]2O)[C@H]2[C@@H]1[C@H](O)C[C@]2(C)O	inactive	inactive	inactive
C=C[C@H]1[C@H](O[C@@H]2O[C@H](CO)[C@@H](O)[C@H](OC(=O)/C=C/c3ccc(O)c(OC)c3)[C@H]2O)OC=C2C(=O)OCC[C@]21O	inactive	inactive	inactive
CC1(C)CC[C@]2(C(=O)O)[C@H](O)C[C@]3(C)C(=CCC4[C@@]5(C)CC[C@H](O[C@@H]6OC[C@@H](O)[C@H](O)[C@H]6O)[C@@](C)(C(=O)O)C5CC[C@]43C)[C@@H]2C1 (some centres undefined)	inactive	inactive	inactive
C=C[C@H]1[C@H](O[C@@H]2O[C@H](CO)[C@@H](O)[C@H](O)[C@H]2O)OC=C(C(=O)OC)[C@H]1CCO	inactive	inactive	inactive
C=C1C2CCC3CC2(CC(O)C2(O)C1CC(OC1OC(CO)C(O)C(O)C1O)C2(C)C)CC3(C)O (centres undefined)	inactive	inactive	inactive
C=C1C2(C)CC3C4(C)OC(C5OC56C4=CC(=O)OC6(C)C)C3(C)C13C(=O)OC(C)C3(O)C2=O (centres undefined)	inactive	inactive	inactive
CC1=CC(=O)CC(C)(C)C1CCC(C)O[C@@H]1O[C@H](CO)[C@@H](O)[C@H](O)[C@H]1O (some centres undefined)	inactive	inactive	inactive
COc1c2cc(c(O[C@@H]3O[C@H](CO)[C@@H](O)[C@H](O)[C@H]3O)c1OC)CCCCC(O)CCc1ccc(O)c-2c1 (some centres undefined)	inactive	inactive	inactive
